Results on 35 compounds are retold here after PMC5540273 (PLoS ONE, 2017).

The structures appear in SMILES notation.
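Further: KINOMEscan kinase panel screen.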

The test has as its system PIKFYVE. The note with it: concentration: 1 μM, replicates: in singlicate; n = 1.
`COc1ccc(COc2cc(-n3cnc4ccccc43)sc2C(N)=O)cc1` [GSK1024304]: the “%Inh” value is reported as 0%.
Turning to `Cc1nnc(-c2ccc3ncc(-c4ccc(S(C)=O)cc4)n3c2)o1` (centres unmarked), the “%Inh” value was 0%.
`COc1ccc(S(=O)(=O)NC2CCN(c3cc(C)nc(Nc4cccc(C#N)c4)n3)CC2)cc1.O=C(O)C(F)(F)F` [GSK1653539]: the “%Inh” value is reported as 0%.
Regarding `COc1ccc(Nc2nccc(N3CCC(NC(=O)Nc4cccc(C(C)=O)c4)C3)n2)cc1` (centres unmarked) [GSK1379731], the “%Inh” value stood at 0%.
Then `Cc1cccc(-c2nc(Nc3ccc4ncsc4c3)c3ccccc3n2)n1` [GW867588], with 54%; and `C[C@@H](Oc1cc(-n2cnc3ccc(NC(=O)NC(C)(C)C)cc32)sc1C(N)=O)c1ccccc1Cl` [GSK346294], with 37%; and `c1ccc(-c2cc(-c3c[nH]nc3-c3ccccn3)ccn2)cc1` [GW576604], with 0%.
On to `CCc1nc(-c2cccc(C)c2)c(-c2ccnc(NCc3ccccc3)c2)s1`, for which the “%Inh” value was 0%.
Then `COCCNC(=O)c1ccc(-c2cc(C(=O)NC3CC3)cc(F)c2C)cc1` [GW868318], with 43%.
Then `N#Cc1ccc(-c2cc(-c3c[nH]nc3-c3ccccn3)ccn2)cc1` [GW693028], with 0%.
Consider `O=C(Nc1n[nH]c2cc(-c3cccc(F)c3)ccc12)C1CC1` [SB-735464], for which the “%Inh” value is 0%.
Then `Cl.Oc1cccc(Nc2ccnc3cc(-c4ccncc4)ccc23)c1` [GW494601], with 44%.
Then `Cn1cc(-c2ccc3c(c2)CCN3C(=O)Cc2ccccc2Cl)c2c(N)ncnc21` [GSK2608885], with 0%; and `CN1c2ccc(CNc3ccc(F)cc3)cc2-c2c(cnn2C)S1(=O)=O`, with 17%.
Turning to `O=c1cc(N2CCOCC2)nc2n(Cc3cccc(C(F)(F)F)c3)ccn12` [GSK2297543], the “%Inh” value was 0%.
On to `Fc1ccc(-c2nn3c(OCC(F)(F)F)cccc3c2-c2ccncc2)cc1` [GW514784], for which the “%Inh” value was found to be 51%.
Regarding `COc1cc2c(cc1OC[C@@H](O)CO)ncc1c3ccc(C#N)cc3[nH]c21`, the “%Inh” value amounted to 56%.
As to `Nc1nc(-c2ccc3c(N)n[nH]c3c2)cc(N2CCCC2)n1` [GSK2227430], the “%Inh” value was 0%.
As to `Cc1cccc(-c2nc(-c3ccc(S(C)(=O)=O)cc3)sc2-c2ccncc2)c1`, the “%Inh” value is given as 25%.
For `NCC(NC(=O)c1cc(-c2cn[nH]c2)c(-c2ccnc3[nH]ccc23)s1)c1ccccc1.O=C(O)C(F)(F)F.O=C(O)C(F)(F)F` (centres unmarked) [GSK1325775], the “%Inh” value is 0%.
Consider `O=C(Nc1cccc(-c2nn3ncccc3c2-c2ccnc(Nc3cccc(C(F)(F)F)c3)n2)c1)c1c(F)cccc1F` [GSK299495], for which the “%Inh” value amounted to 15%.
Take `O=c1cc(N2CCOCC2)nc2n(Cc3cccc4ccccc34)ccn12` [GSK2333389]: the “%Inh” value is 0%.
For `CSc1ccc(-c2cc3ncnc(SCC(=O)O)c3s2)cc1`, the “%Inh” value is reported as 28%.
Then `O=C(NCCNc1ccnc(Nc2ccc(F)cc2)n1)c1cc2ccccc2s1` [GSK1379874], with 0%; and `COc1cc2c(cc1OCCN1CCN(C)CC1)ncc1c3ccc(C#N)cc3[nH]c21`, with 64%.
Turning to `Cc1nnc(-c2ccc3occ(-c4ccc(C(C)O)cc4)c3c2)o1` (centres unmarked), the “%Inh” value amounted to 0%.
Then `COc1ccc(Nc2ncc(C#N)c(Nc3ccccc3C(N)=O)n2)cc1N1CCN(C)CC1.Cl` [GSK1558669], with 94.4%; and `O=C(NCCCN1CCOCC1)c1cccc(Nc2nccc(Nc3ccc(Oc4ccccc4)cc3)n2)c1` [GW663929], with 37%; and `CC(=O)Nc1ccc(COc2ccc(Nc3ccnc4cc(-c5ccccn5)ccc34)cc2)cc1.Cl` [GW440148], with 2%.
Consider `c1ccc(-c2n[nH]cc2-c2ccnc3ccccc23)nc1` [GW271431], for which the “%Inh” value worked out at 0%.
For `COc1ccc(CNC(=O)NC2CCN(c3ccnc(Nc4ccc(OC)cc4)n3)C2)cc1` (centres unmarked) [GSK1379727], the “%Inh” value was 29%.
`O=C(c1ccc(-c2cc(-c3c[nH]nc3-c3ccccn3)ccn2)cc1)N1CCOCC1` [GW812171]: the “%Inh” value turned out to be 0%.
On to `COc1cc(Nc2nccc(N3CCC(NC(=O)c4cccc(NC(C)=O)c4)C3)n2)cc(OC)c1OC` (centres unmarked) [GSK1379754], for which the “%Inh” value amounted to 0%.
On to `CC(C)(C)n1cnc2c(N)ncnc21` [SKF-97359], for which the “%Inh” value is on record as 51%.
On to `Cc1c(Cn2c(C)nn3c(=O)cc(N4CCOC(C)C4)nc23)cccc1C(F)(F)F` (centres unmarked) [GSK2344444], for which the “%Inh” value came out at 46%.
